Bioassay records: PubChem, Johns Hopkins Ion Channel Center
KCNQ2 enhance = potentiators of rat KCNQ2 potassium channel; AID 2239; O88943; CHO-K1 KCNQ2, FluxOR thallium flux fluorescence; hits give high values; B-score at 10 µM; 0.54% of 310,000 active;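 active means fluorescence ratio B-score at least 3 SD of library B-scores, with initial fluorescence B-score within 3 of them, cut at about 5.3 in these data; same plate scores as AID 2156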;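 further: B-score of peak minus minimum over baseline fluorescence ratio after K+ and Tl+ stimulus; positive B-score means potentiation of KCNQ2 with more thallium influx and brighter signal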
KCNQ2 block = KCNQ2 (rat) channel inhibition | 1.1% of 310,000 active | B-score at 10 µM | CHO-K1 KCNQ2, FluxOR thallium flux, 20 min; hits give low values | AID 2156;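 active means fluorescence ratio B-score at most minus 3 library SDs, with starting brightness B-score within 2 library SDs, cut at about -5.5 in these data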
Kir21 confirm = confirmation of mouse Kir2.1 potassium channel inhibitors. shares compounds with KCNQ2 enhance. Kir2.1-expressing cells, FluxOR thallium flux fluorescence; hits give low values. Tl flux remaining, % of negative control (hits give low values), % at 10 µM. 41% of 2,300 active;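 active means Primary-screen hit whose thallium flux fell at least 3 control SD below untreated wells in both duplicates, with normal baseline fluorescence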
HEK293 Tl flux = counter-screen for Kir2.1 inhibitors: effect in parental HEK293 cells. FluxOR thallium flux fluorescence; 0% = unstimulated blank wells. shares compounds with KCNQ2 enhance. FluxOR signal as % of negative control (100 = no effect), % at 10 µM. 19% of 2,300 active. AID 2105;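 active means dye signal at least 3 control SD above or below untreated wells in both duplicates, raw fluorescence within 3, either direction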;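 further: percent is based on the flux ratio of peak minus minimum fluorescence over baseline F0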
CHO-K1 ctr = counter-screen for KCNQ2 potentiators: effect in parental CHO-K1 cells | shares compounds with KCNQ2 enhance | activity increase over 3SD of controls, % at 10 µM | FluxOR thallium flux fluorescence; zero = vehicle mean+3SD, 100% = vehicle-minus-blank window | 43% of 1,200 active | AID 2282;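 active means signal rise of at least 3 SD above the untreated control mean, in both duplicate wells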;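 further: counter screen of KCNQ2 potentiator hits so any rise reflects channel-independent effects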
KCNQ1 pot spec = selectivity of KCNQ2 potentiators: effect on human KCNQ1; AID 2283; shares compounds with KCNQ2 enhance; 28% of 1,200 active; activation over 3SD threshold, % at 10 µM; CHO KCNQ1 stable, FluxOR thallium flux fluorescence; beyond 3SD, as % of vehicle-control signal;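 active means fluorescence ratio rise of at least 3 SD of vehicle wells above their mean, in both replicate wells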
Target sequence (P51787 whole entry, looked up): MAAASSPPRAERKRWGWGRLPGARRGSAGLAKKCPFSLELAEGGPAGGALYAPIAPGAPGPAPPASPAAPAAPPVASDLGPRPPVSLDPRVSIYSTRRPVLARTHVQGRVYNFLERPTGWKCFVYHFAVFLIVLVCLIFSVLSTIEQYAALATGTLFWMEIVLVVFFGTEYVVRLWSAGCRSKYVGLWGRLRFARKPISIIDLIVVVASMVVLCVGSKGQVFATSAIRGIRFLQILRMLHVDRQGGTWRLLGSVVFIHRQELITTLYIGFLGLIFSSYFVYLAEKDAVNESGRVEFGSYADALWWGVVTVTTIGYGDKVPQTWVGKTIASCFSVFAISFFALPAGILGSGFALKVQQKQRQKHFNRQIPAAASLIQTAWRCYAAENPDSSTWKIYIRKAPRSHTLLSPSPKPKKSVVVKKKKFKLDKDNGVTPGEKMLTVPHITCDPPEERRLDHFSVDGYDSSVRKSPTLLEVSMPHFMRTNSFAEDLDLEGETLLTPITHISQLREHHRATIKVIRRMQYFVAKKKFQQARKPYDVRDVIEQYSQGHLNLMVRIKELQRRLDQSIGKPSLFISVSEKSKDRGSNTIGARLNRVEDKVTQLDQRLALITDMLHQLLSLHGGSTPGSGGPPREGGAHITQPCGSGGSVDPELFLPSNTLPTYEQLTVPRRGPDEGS
KCNQ2 pot conf = rat KCNQ2 channel potentiator confirmation | CHO-KCNQ2 cells, FluxOR thallium flux fluorescence | 68% of 1,200 active | potentiation, less the hit threshold, % at 10 µM | shares compounds with KCNQ2 enhance;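 active means fluorescence ratio rising 3 SD or more over the vehicle control mean in both replicates, plus primary screen hit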;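 further: peak minus minimum thallium fluorescence divided by baseline after K/Tl stimulus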
Kir21 spec = tests whether KCNQ2 potentiators also affect mouse Kir2.1. AID 2345. HEK293 Kir2.1, FluxOR thallium flux fluorescence. shares compounds with KCNQ2 enhance. 2% of 1,200 active. activity over 3SD threshold, % at 10 µM;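 active means fluorescence ratio rise of at least 3 SD above the vehicle-control mean, seen in both replicates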
KCNQ2 W236L pot = rat KCNQ2 W236L mutant potentiation by KCNQ2 potentiators; shares compounds with KCNQ2 enhance; current increase over 3SD of negative controls (%), hits give high values, % at 25 µM; 10% of 940 active; CHO KCNQ2-W236L, automated patch clamp current;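 active means current increase at least 3 SD of the untreated controls above them in both duplicate recordings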
Of the large screens only hits and unclear results are named; the others gave an inactive call (follow-up assays come after a bar, where shown). Only some compounds are listed: those with a hit (about 1.6% of all), similar ones and a draw of the others.

CCOc1ccc(NC(=O)CCC(=O)N/N=C(\C)c2cccs2)cc1	none (no result: KCNQ2 enhance)
CCOC(=O)c1nnc(-c2ccc(C)cc2)nc1Oc1ccccc1Cl	none (no result: KCNQ2 enhance)
O=C(N/N=C(\CC(=O)c1cccs1)C(F)(F)F)c1ccncc1	none
CCOC(=O)C1CCN(CC(=O)c2c(C)n(C)c3ccc(OC)cc23)CC1	none
Cc1nc(SCC(=O)N2CCCCC2)c2c(C)c(C)sc2n1	KCNQ2 enhance 7.4 | Kir21 confirm inactive | HEK293 Tl flux inactive | CHO-K1 ctr inactive | KCNQ1 pot spec 99.5 | KCNQ2 pot conf 40.6 | Kir21 spec inactive | KCNQ2 W236L pot inactive
COC(=O)C1=C(C)N(c2ccc(OC)c(OC)c2)C(=O)/C1=C\c1ccco1	none
CC(C)(O)C#Cc1ccc(CN2CCN(C3CCCC3)C(CCO)C2)cc1 (centres undefined)	none (no result: KCNQ2 enhance)
CC(=O)N1CCOc2ccc(S(=O)(=O)NCCc3ccc(C)cc3)cc21	none (no result: KCNQ2 enhance)
CCOc1cc(CNCc2ccncc2)cc(Br)c1OCc1ccccc1F	none (no result: KCNQ2 enhance) | Kir21 confirm 52% | HEK293 Tl flux inactive
COc1cc(C)ccc1OCCCCNCc1ccccc1	none | Kir21 confirm 58.5% | HEK293 Tl flux inactive
O=C(Nc1ncccn1)c1ccc(Cl)c([N+](=O)[O-])c1	none
Cc1cccc(C(=O)N2CCCC(N3CCN(c4cccc(Cl)c4)CC3)C2)n1 (centres undefined)	none
C=CCn1c(=S)[nH]c2scc(-c3cccs3)c2c1=O	KCNQ2 enhance 25 | Kir21 confirm inactive | HEK293 Tl flux 512% | CHO-K1 ctr 12 | KCNQ1 pot spec inactive | KCNQ2 pot conf 106 | Kir21 spec inactive | KCNQ2 W236L pot inactive
CCCOc1cccc(-c2cc(-c3n[nH]c(=S)n3CC)c3ccccc3n2)c1	KCNQ2 enhance 26 | Kir21 confirm inactive | HEK293 Tl flux inactive | CHO-K1 ctr 115 | KCNQ1 pot spec inactive | KCNQ2 pot conf inactive | Kir21 spec inactive
Cc1csc(NC(=O)c2ccc3nc[nH]c3c2)n1	none
COc1cc(CNCc2cccc3ccccc23)cc(OC)c1	none (no result: KCNQ2 enhance)
O=C(COC(=O)c1cc(=O)[nH]c2ccccc12)NC(=O)c1ccccc1	none (no result: KCNQ2 enhance)
CCN(CC)S(=O)(=O)c1ccc(C(=O)NNC(=O)C2CCN(S(=O)(=O)c3ccc(Cl)cc3)CC2)cc1	none (no result: KCNQ2 enhance)
CC[C@@H](C)[C@H](NC(=O)OC(C)(C)C)c1nnc(S(=O)(=O)Cc2cc(C)ccc2C)o1	none (no result: KCNQ2 enhance) | Kir21 confirm inactive | HEK293 Tl flux inactive
Cc1cc2c(ncn2C(C)C)c(NS(=O)(=O)c2ccc(F)cc2)c1C	KCNQ2 enhance 5.28 | Kir21 confirm inactive | HEK293 Tl flux inactive | CHO-K1 ctr inactive | KCNQ1 pot spec 9.7 | KCNQ2 pot conf 4.3 | Kir21 spec inactive | KCNQ2 W236L pot inactive
CC[n+]1c(/C=C/Nc2ccccc2)sc2ccccc21	none
O=C(Cc1ccccc1)Nc1ccc2c(c1)CCC2	KCNQ2 enhance 6.46 | Kir21 confirm inactive | HEK293 Tl flux inactive | CHO-K1 ctr 16.7 | KCNQ1 pot spec inactive | KCNQ2 pot conf 80.6 | Kir21 spec inactive | KCNQ2 W236L pot inactive
CC(C)Cc1csc(NC(=O)c2ccc(Br)cc2)c1C(=O)O	KCNQ2 enhance 6.07 | Kir21 confirm inactive | HEK293 Tl flux 126.5% | CHO-K1 ctr 6.1 | KCNQ1 pot spec 15.7 | KCNQ2 pot conf 17.6 | Kir21 spec inactive | KCNQ2 W236L pot inactive
CC(C)C(C(=O)NC1CCCC1)N(CC1CCCO1)C(=O)CNS(=O)(=O)c1ccccc1 (centres undefined)	none (no result: KCNQ2 enhance)
CCCCCOc1ccc(Br)cc1/C(C)=N/NC1=NCCN1	none (no result: KCNQ2 enhance) | Kir21 confirm 16.0% | HEK293 Tl flux inactive
CC(C)(C)c1cc(-c2n[nH]c(=S)n2-c2ccccc2F)n[nH]1	KCNQ2 enhance 5.3 | Kir21 confirm inactive | HEK293 Tl flux 154.5% | CHO-K1 ctr inactive | KCNQ1 pot spec inactive | KCNQ2 pot conf 43.9 | Kir21 spec inactive | KCNQ2 W236L pot 20.2%
CC(=O)Nc1sc2c(c1C#N)CCC(C)C2 (centres undefined)	none
COC(=O)C1Cc2c([nH]c3ccccc23)C2(CCN(Cc3ccccc3)CC2)N1 (centres undefined)	none (no result: KCNQ2 enhance) | Kir21 confirm 67.5% | HEK293 Tl flux inactive
O=C(Nc1cc(Cl)ccc1N1CCOCC1)c1cc2ccccc2o1	none (no result: KCNQ2 enhance)
Nc1ccc(Sc2ccc([N+](=O)[O-])cc2)cc1	none
Cc1[nH]n(-c2ccccc2)c(=O)c1CCO	none
Cc1cc(C)cc(OCC(=O)N/N=C/c2ccco2)c1	none (no result: KCNQ2 enhance)
Cc1ccc(CNCC(=O)Nc2ccc(N3CCOCC3)cc2)cc1	none (no result: KCNQ2 enhance)
CC(C)CC(NC(=O)C1CCCCC1)C(=O)NC(C)c1ccccc1 (centres undefined)	KCNQ2 enhance 17.6 | Kir21 confirm inactive | HEK293 Tl flux inactive | CHO-K1 ctr 3.7 | KCNQ1 pot spec inactive | KCNQ2 pot conf 29.1 | Kir21 spec inactive | KCNQ2 W236L pot inactive
CCC1c2ccc(C)n2CCN1C(=O)Nc1ccccc1C(=O)OC (centres undefined)	none (no result: KCNQ2 enhance)
COc1ccccc1N=Nc1ccc(O)c2ncccc12	KCNQ2 enhance 6.7 | Kir21 confirm inactive | HEK293 Tl flux inactive | CHO-K1 ctr inactive | KCNQ1 pot spec inactive | KCNQ2 pot conf 1.5 | Kir21 spec inactive | KCNQ2 W236L pot inactive
COc1ccc(NC(=O)CCCN2C(=O)C(c3ccccc3)Oc3cccnc32)cc1OC (centres undefined)	none
COc1cc(CNc2ccc(NC(C)=O)cc2)ccc1OCc1ccccc1C	KCNQ2 enhance 5.5 | Kir21 confirm inactive | HEK293 Tl flux inactive | CHO-K1 ctr inactive | KCNQ1 pot spec inactive | KCNQ2 pot conf inactive | Kir21 spec inactive
O=C(c1ccc(N2CCCS2(=O)=O)cc1)N1CCN(c2ccccc2)CC1	none (no result: KCNQ2 enhance)
CN(Cc1ccccc1)C(=O)NC1CCCCC1	none (no result: KCNQ2 enhance)
CC(=O)N(CC(C)(C)CC=C(C)C)c1ccccc1	none (no result: KCNQ2 enhance) | Kir21 confirm 54.5% | HEK293 Tl flux inactive
CCC(C)(C)c1nnc(NC(=O)C2CC(=O)N(CCc3ccc(F)cc3)C2)s1 (centres undefined)	none
NC(CCC(=O)O)C12CC3CC(CC(C3)C1)C2 (centres undefined)	none
O=C(Cc1ccccc1)Nc1nccs1	none
CC(CNC(=O)c1ccccc1Cl)c1ccccc1 (centres undefined)	none (no result: KCNQ2 enhance)
